# Screens deposited in PubChem BioAssay by several laboratories.
# PGE2 EP2 inh: EP2 receptor (human) inhibition | P43116 | C6 glioma cells expressing human EP2, cAMP TR-FRET; cells stimulated with saturating PGE2 | inhibition, % at 25 µM | 260,000 compounds, 0.52% hits | AID 1422;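 active = percent inhibition above 40 after rounding to a whole number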;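 also: rat C6 glioma host cells with rolipram phosphodiesterase inhibitor present; the protocol text gives 20 µM as final concentration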
# Target sequence (P43116 whole entry, looked up): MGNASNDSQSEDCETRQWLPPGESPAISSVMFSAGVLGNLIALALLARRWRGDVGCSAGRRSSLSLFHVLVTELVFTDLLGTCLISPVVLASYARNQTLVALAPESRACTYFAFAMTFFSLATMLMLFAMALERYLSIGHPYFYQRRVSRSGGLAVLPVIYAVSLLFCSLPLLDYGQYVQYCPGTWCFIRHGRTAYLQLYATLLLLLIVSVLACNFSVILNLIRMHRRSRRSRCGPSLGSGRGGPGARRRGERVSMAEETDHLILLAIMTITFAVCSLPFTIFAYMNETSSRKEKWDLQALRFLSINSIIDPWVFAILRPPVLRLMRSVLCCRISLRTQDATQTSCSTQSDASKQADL
# Efa HMGR inh: E. faecalis class II HMG-CoA reductase inhibition | 190,000 compounds, 0.41% hits | inhibition, % at 10 µM | purified E. faecalis HMGR, NADPH absorbance 340 nm kinetic;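 active = inhibition above a set limit, the median over all tested compounds plus 3 SD, cut at about 9.5% in these data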;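 also: enzyme runs in reverse so mevalonate oxidation gives rising NADPH absorbance; 0% = complete reaction with DMSO and 100% = background rate lacking mevalonate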
# m-calpain inh: blocks pig calpain II enzyme activity; inhibition, % at 16 µM; AID 1236; purified calpain II, fluorogenic peptide substrate, 30 min; 220,000 compounds, 0.37% hits;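 active = inhibition above about 50%, limit read from the data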
# EP2 mod: modulators of human EP2 prostaglandin E2 receptor; P43116; EP2-expressing cells, cAMP HTRF FRET, PGE2 co-stimulation; induction, % at 25 µM; 260,000 compounds, 0.83% hits; AID 940;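 active = compounds whose cAMP rise, as percent of the full-agonist control response, exceeds 60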;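 also: rat C6 glioma line stably carrying human EP2 under a CMV promoter; the protocol text gives 20 µM as final concentration; 100% = response of wells given 1 µM PGE2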
# Furin inh: human furin inhibition; purified furin, fluorogenic substrate cleavage; P09958; inhibition, % at 20 µM or 30 µM; 220,000 compounds, 0.061% hits; in the data active = inhibition above about 25%
# EP2 confirm: human EP2 receptor cAMP induction, negative in counter-screens; shares compounds with EP2 mod; C6 glioma EP2 cells, cAMP HTRF induction; plus low (about EC15) PGE2 agonist; calls only at 20 µM (by protocol); 1,300 compounds, 47% hits; AID 1080;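 active = cAMP induction above 50% in the main assay while under 30% in all four parallel counter assays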;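 also: rat C6 glioma cells stably expressing human EP2 receptor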
# Active calls of the source: *; i = inactive; · = no result given; + = active, no number; ! = repeats disagree. A selection: hits, their analogues and other compounds. The true share with any hit is near 1.9%.
SMILES,PGE2 EP2 inh,Efa HMGR inh,m-calpain inh,EP2 mod,Furin inh,EP2 confirm
COc1cccc(C(=O)NC2CCN(CC(=O)Nc3ccc(C)cc3Br)CC2)c1,10.1,·,·,-54.6,·,·
Cc1cc(C(=O)NCCCN(C)C)c2ccccc2n1,5.3,-10.8,26.4,2.6,-15.0,·
CCCCOc1ccccc1C1C(C(=O)OC)=C(C)N(C)C(C)=C1C(=O)OC,13.2,4.5,-5.9,93.9*,-8.0,+
CCCC(=O)N(Cc1cc2cc(OC)ccc2[nH]c1=O)c1ccccc1OC,5.8,·,·,-20.7,·,·
CCCn1c(=O)c(C(=O)Nc2ccccc2F)c(O)c2ccccc21,17.4,·,·,8.8,·,·
COc1ccc(C2=Nn3c(nnc3-c3ccccc3OC)SC2)cc1OC,7.9,-4.0,20.9,73.9*,-5.4,i
S=c1nc[nH]c2c1[nH]c1ccccc12,13.9,-4.5,-1.4,82.7*,-2.8,i
CN(C)c1nc(-c2ccccc2)c2cnn(Cc3ccccc3)c2n1,13.1,0.5,-97.0,73.3*,-15.1,+
Cc1ccc(-c2cc(-c3ccc4c(c3)OCO4)c(C#N)c(N)n2)o1,9.9,-6.6,-109.5,11.4,-27.9,·
Cc1ccc(-n2c(O)c(C=NCCCO)c(=O)[nH]c2=O)cc1,13.2,·,·,14.9,·,·
COc1ccc(C2=Nn3c(nnc3-c3ccc(OC)cc3)SC2)cc1,4.7,-3.0,-28.9,91.5*,-14.7,+
c1ccc(-c2ccccc2OCCCN2CCCCC2)cc1,18.0,1.9,-5.0,15.4,-20.8,·
C(=N/n1c2ccccc2c2ccccc21)/c1ccco1,12.0,-1.0,16.9,65.0*,-13.9,+
CCOC(=O)c1c(CC(C)C)csc1N,7.8,-1.9,20.0,71.9*,-15.8,i
C=CCOc1ccccc1CNc1ccccc1C,6.9,-3.1,-5.3,80.9*,-25.5,+
COc1cccc(Cn2c3cc(C)sc3c3cnn(CC(=O)NC4CC4)c(=O)c32)c1,·,·,·,-15.2,·,·
O=C(N=C1SCC(=O)N1c1ccccc1Cl)c1ccco1,5.0,1.5,-22.6,48.3,-13.8,·
COc1ccc(CCNC2(Cc3ccccc3)CC(C)N(C)CC2C)cc1OC (stereo not drawn),8.1,·,·,-58.6,·,·
CCc1ccc(C2=Nn3c(nnc3-c3cccs3)SC2)cc1,15.4,-10.1,8.8,88.6*,-20.8,+
COc1ccc(NC(=O)CSc2nnc(C)n2-c2ccc(C)cc2)cc1,5.3,·,·,14.3,·,·
CC1(C)C2CCC1(C)C(OC(=O)CC(=O)O)C2 (stereo not drawn),16.9,-7.8,5.1,61.5*,-15.6,+
FC(F)(F)c1nnc(-c2ccccc2)nc1Oc1ccccc1,3.5,1.1,-13.8,49.3,-14.0,·
CCc1cc(NCc2ccccn2)n2nc3nc(C)cc(C)c3c2n1,·,·,·,-59.6,·,·
Cc1nc([N+](=O)[O-])c(Br)n1CC(=O)c1ccc(F)cc1,8.5,-4.6,12.7,-18.1,-7.7,·
CCOC(=O)/C(N=Nc1c(Br)cc(Br)cc1Br)=C(\C)O,7.6,-2.6,-1.2,68.3*,-13.0,i
SMILES,PGE2 EP2 inh,Efa HMGR inh,m-calpain inh,EP2 mod,Furin inh,EP2 confirm
Fc1ccc(Oc2nc(-c3ccccc3)nnc2C(F)(F)F)cc1,11.4,-0.3,-17.4,68.7*,-16.0,+
Cc1nc(Cl)sc1C(=O)O,3.2,-4.3,-29.6,21.9,-6.1,·
CC1CCc2cc(F)cc3c(O)c(C(=O)NCc4ccco4)c(=O)n1c23 (stereo not drawn),·,5.4,-11.8,69.1*,-15.6,i
Cc1cc(C(=O)CSc2nc3ccccc3c(=O)n2C)c(C)n1Cc1ccc2c(c1)OCO2,7.8,0.8,-40.3,73.6*,-8.6,i
CCCCN1C=C(C(=O)OC)C(c2ccccc2Cl)C(C(=O)OC)=C1,1.4,1.8,i,69.2*,-17.7,+
CC(C)C(=O)c1cc2c(cc1NC(=O)c1ccccc1)OCCO2,2.8,-0.8,-24.2,70.6*,-7.9,+
CCn1nnc(-c2ccccc2NC(=O)c2cc(OC)cc(OC)c2)n1,3.1,-3.7,-53.0,73.9*,-25.3,+
COc1ccc2[nH]c(=O)c(CN(Cc3ccco3)C(=O)Nc3ccc(Cl)cc3)cc2c1,14.6,·,·,-42.3,·,·
CCOC(=O)n1c(=O)n(Cc2ccc(Cl)c(Cl)c2)c2ccccc21,9.2,-1.1,-8.2,77.0*,-12.1,+
Cc1ccc2ccc(/C=C/c3ccc(N(C)C)cc3)[n+](C)c2c1,27.4,·,·,-97.8,·,·
CCCn1c(O)c(N=NC(=O)c2ccco2)c2ccccc21,8.4,-4.0,37.2,5.2,15.6,·
CC1(C)Cc2cccc(OCC(=O)NC3CC3)c2O1,3.9,-8.3,16.8,-14.4,-4.9,·
Cc1cc(-c2cnc(C)nc2C2CCN(C(=O)Nc3ccccc3F)CC2)on1,·,·,·,7.3,·,·
COc1ccc2cc(C)c3nnc(SCC(=O)Nc4ccccc4-c4ccccc4)n3c2c1,6.8,·,·,49.9,·,·
Cc1cc2cc3c(cc2nc1SCC(=O)NCc1ccc2c(c1)OCO2)OCO3,17.0,·,·,46.5,·,·
CCCCC(=O)Nc1cccc(NC(=O)c2ccc(Br)o2)c1,8.8,1.8,14.7,-14.4,-25.8,·
CC[n+]1ccccc1/C=C/c1ccc(N(C)C)cc1,12.4,-5.7,-6.9,-23.7,-12.9,·
COc1ccc(S(=O)(=O)N2c3cc(C)ccc3OCC2C(C)(C)C)cc1 (stereo not drawn),8.8,1.8,33.0,66.1*,-1.2,+
Cc1ccccc1NC(=O)CSc1nc(COc2ccccc2)nc2ccccc12,7.2,3.0,-10.6,84.5*,3.0,i
CC(C)(C)NC(=O)C(c1cccs1)N(Cc1ccccc1)C(=O)c1snc(C(N)=O)c1N (stereo not drawn),10.2,·,·,24.8,·,·
CC1(C)C=Cc2c(c3c(c4c(=O)c(-c5ccc(O)cc5)coc24)OC(C)(C)CC3)O1,13.2,0.3,-6.7,59.5,-18.5,i
Cc1cc2n(n1)C(c1ccccc1C(F)(F)F)Nc1ccccc1-2 (stereo not drawn),6.3,·,·,28.3,·,·
CCOC(=O)C1=C(C)N(C)C(C)=C(C(=O)OCC)C1c1ccccc1,10.5,0.6,-39.7,66.8*,-22.2,+
CN1C2CC(OC(=O)[C@H](CO)c3ccccc3)CC1C1OC12 (stereo partly drawn),6.3,·,·,11.1,·,·
COc1cccc(/C=N/c2oc(-c3ccccc3)cc2C#N)c1O,13.9,-2.6,-251.3,78.2*,-10.6,i
CCOC(=O)c1c(-c2ccccc2Cl)cn2ccccc12,4.9,-2.6,i,54.5,-20.4,·
Cc1noc(C)c1CSc1nc2ccccc2c(=O)n1-c1ccc(Cl)cc1,7.6,-5.4,-10.2,71.3*,-20.9,+
COc1ccccc1-c1nnc(SCC(=O)c2ccc(C3CCCCC3)cc2)n1Cc1ccco1,7.2,3.9,26.1,53.8,-3.4,+
